Laboratory results as given in PMC4336329 (PLoS ONE, 2015).
Out of some 310,000 compounds screened, about 2,200 (0.71%) showed an effect of 50% or more. The effect is printed as a negative number. Shown is part of a subset that was picked to be rich in strong results.

Each compound was assayed against human ether-à-go-go-related gene (hERG) potassium channel (human, UniProt Q12809) (assay: primary screen, population patch clamp on CHO cells stably expressing hERG; higher = less effect of the substance).
Sequence of human ether-à-go-go-related gene (hERG) potassium channel (Q12809 whole entry, looked up): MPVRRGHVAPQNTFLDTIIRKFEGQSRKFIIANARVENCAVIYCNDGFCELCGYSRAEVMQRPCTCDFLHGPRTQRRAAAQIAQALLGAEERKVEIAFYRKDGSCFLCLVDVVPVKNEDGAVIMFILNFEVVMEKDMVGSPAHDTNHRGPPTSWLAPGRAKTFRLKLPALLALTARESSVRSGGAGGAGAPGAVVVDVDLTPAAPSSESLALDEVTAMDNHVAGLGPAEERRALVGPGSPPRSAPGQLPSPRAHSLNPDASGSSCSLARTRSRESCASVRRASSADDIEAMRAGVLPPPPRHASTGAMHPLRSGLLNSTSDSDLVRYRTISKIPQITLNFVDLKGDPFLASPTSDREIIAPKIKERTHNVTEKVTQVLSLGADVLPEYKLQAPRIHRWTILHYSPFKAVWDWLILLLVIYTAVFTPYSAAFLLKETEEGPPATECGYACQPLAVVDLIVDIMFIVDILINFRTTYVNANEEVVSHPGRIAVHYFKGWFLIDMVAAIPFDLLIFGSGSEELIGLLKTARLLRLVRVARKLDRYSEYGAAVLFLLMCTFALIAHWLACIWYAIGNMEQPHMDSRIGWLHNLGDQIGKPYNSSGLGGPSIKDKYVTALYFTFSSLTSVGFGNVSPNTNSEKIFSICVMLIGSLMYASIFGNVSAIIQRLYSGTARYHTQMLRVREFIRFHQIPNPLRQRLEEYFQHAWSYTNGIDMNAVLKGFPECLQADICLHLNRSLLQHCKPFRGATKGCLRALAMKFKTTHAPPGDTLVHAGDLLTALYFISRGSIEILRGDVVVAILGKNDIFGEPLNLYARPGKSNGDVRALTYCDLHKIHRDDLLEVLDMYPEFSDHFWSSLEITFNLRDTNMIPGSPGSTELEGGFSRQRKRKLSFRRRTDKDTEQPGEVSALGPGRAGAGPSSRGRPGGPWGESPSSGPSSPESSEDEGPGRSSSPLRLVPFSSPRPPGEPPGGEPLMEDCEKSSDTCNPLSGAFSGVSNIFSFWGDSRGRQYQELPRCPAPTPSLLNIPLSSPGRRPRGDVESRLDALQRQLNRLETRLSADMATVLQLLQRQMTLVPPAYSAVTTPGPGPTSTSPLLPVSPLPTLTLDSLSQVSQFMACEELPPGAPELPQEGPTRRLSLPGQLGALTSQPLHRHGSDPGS

Structure (SMILES)	hERG current change (%, negative = inhibition) at 1uM
N#Cc1nc(COc2ccc(F)cc2)oc1N1CCN(Cc2ccccc2)CC1	-51%
COC(=O)c1ccc(COc2ccc(/C=N/NC(=O)C(=O)Nc3ccc(OC)cc3)cc2OC)o1	9.15%
COc1cc(Nc2c3ccccc3nc3ccccc23)cc(OC)c1OC	-32.7%
COC(=O)Nc1ccc(S(=O)(=O)N2CCCC(C(=O)N3CCN(C)CC3)C2)cc1 (stereo not shown)	7.31%
CCCN1C(=O)/C(=C/C=C2\N(CC)c3ccccc3C2(C)C)SC1=S	5.72%
CCOC(=O)C1CCCN(CCC(=O)Nc2c(C(=O)OC)[nH]c3cc(OC)ccc23)C1 (stereo not shown)	-38%
Nc1nc(CN2CCN(c3ccccc3)CC2)nc(Nc2ccc(Cl)cc2)n1	-44.8%
COc1cc(/C=N/Nc2nc3ccccc3[nH]2)cc(Br)c1OCC(=O)N(C)C	0.153%
CC(C)Oc1cccc(C(=O)C2CCCN(C3CCOCC3)C2)c1 (stereo not shown)	-5.96%
COc1ccc2[nH]c3c(NCCCOC(C)C)ncnc3c2c1	22.8%
CCn1c(SCC(=O)Nc2nonc2C)nnc1-c1ccoc1C	7.63%
Cc1ccc(C(=O)N/C(=C\c2cccs2)C(=O)N2CCOCC2)cc1C	1.26%
O=C(CN1CCOCC1)Nc1ccc([N+](=O)[O-])cc1Br	-11.7%
COc1ccc(/C=C(/NC(=O)c2ccc([N+](=O)[O-])cc2)C(=O)NCCCN(C)C)cc1	-65.3%
Cc1ccc2nc(N3CCN(C(=O)c4ccco4)CC3)sc2c1	-7.42%
O=c1[nH]c(CN2CCN(S(=O)(=O)/C=C/c3ccccc3)CC2)nc2cc(Cl)ccc12	-21.4%
CC(=O)c1ccc(NC(=O)/C(=C\c2ccco2)NC(=O)c2ccco2)cc1	4.96%
Cc1cccn2c(=O)c3cc(C(=O)NCCCOC(C)C)sc3nc12	9.15%
Cn1c(=O)n(C)c2cc(N3CCCC3)c(NC(=O)c3cccc(F)c3)cc21	10.3%
CCOC(=O)N(NC(=O)C(O)(CC(C)C)CC(C)C)c1ccccc1	6.37%
Cc1cc(N2CCN(c3nc4ccccc4s3)CC2)n2ncnc2n1	-74.9%
COc1cc(NC(=O)C(C)Oc2ccccc2)c(OC)cc1NC(=O)c1ccccc1 (stereo not shown)	13.2%

Structure (SMILES)	hERG current change (%, negative = inhibition) at 1uM
O=C(Cn1cnc(S(=O)(=O)N2CCCC2)c1)Nc1cccc(F)c1	14.4%
COC(=O)C1C(=O)C2=C(CC1C)NC(C)=C(C(=O)OCc1ccc(OC)cc1)C2c1ccc(C)o1 (stereo not shown)	0.03%
CCCCNC(=O)COC(=O)c1cc(C)oc1C	8.11%
Cc1ccc(CSCC(=O)NCc2cccs2)cc1	7.51%
CN(CC1CCCCO1)C(=O)c1cc(COc2ccc(F)cc2Cl)on1 (stereo not shown)	-74.4%
COc1cc(C(=O)N2CCN(C3CCCCC3)CC2)cc(OC)c1OC.O=C(O)C(=O)O	14.5%
COc1ccccc1CN1[C@@H](CC(=O)O)c2cc(F)ccc2S1(=O)=O	13.9%
COC(=O)c1cc(S(=O)(=O)Nc2cccc(S(N)(=O)=O)c2)oc1C	8.79%
Cc1ccc(N2CC(C(=O)Nc3ccccc3C(=O)NC3CCCCC3)CC2=O)cc1 (stereo not shown)	5.42%
CC1Sc2n(c3ccccc3[n+]2C)N=C1c1ccccc1.[Br-] (stereo not shown)	-16.8%
CSc1oc(-c2ccc(F)cc2)nc1S(=O)(=O)c1ccccc1	-1.68%
CCc1ccccc1NC(=O)CN1CCN(CC(=O)Nc2ccc(-c3ccccc3)cc2)CC1	-7.45%
COc1ccc(OC)c(S(=O)(=O)NCC(=O)NC2CCCCCC2)c1	16%
O=c1c2ccccc2nc(SCCN2CCCCC2)n1CCc1ccccc1	-10%
Cc1ccccc1NS(=O)(=O)c1ccc(OCC(=O)NCc2ccccn2)cc1	3.12%
CC(=O)Nc1ccc(S(=O)(=O)NCCC(=O)OCC(=O)c2ccccc2)cc1	6.41%
CCOc1cc(S(=O)(=O)NC2CC(C)(C)NC(C)(C)C2)ccc1Cl	11.2%
COc1ccc(OC(=O)NCCc2ccccc2)cc1	12.2%
CCn1cc(C(=O)NCCCN2CCCC2)c(=O)c2cc(S(=O)(=O)N3CCc4ccccc4C3)ccc21	6.45%
O=C(NCCc1nc2ccccc2[nH]1)/C(=C/c1ccc2c(c1)OCO2)NC(=O)c1ccc(Cl)cc1Cl	-73.9%
Cn1c(CCN2CCCC2)nc2cc(NS(=O)(=O)c3ccccc3)ccc21	6.41%
OC(COc1ccc2c(c1)CCC2)CN1CCN(c2ccccc2F)CC1 (stereo not shown)	5.87%

Structure (SMILES)	hERG current change (%, negative = inhibition) at 1uM
CCOC(=O)C1(Cc2cccc(OC)c2)CCN(Cc2cccn2-c2nccs2)CC1	-77.7%
O=C(CSc1ncn(-c2ccccc2)n1)N1CCc2ccccc21	1.39%
CCc1ccc(CN2CCC(n3nccc3NC(=O)c3ccccc3)CC2)o1	-6.11%
COc1ccc(CCNC(=O)c2cccc3ccccc23)cc1OC	22%
COc1ccc(CN(C)C(c2ccccc2)c2nnnn2-c2ccccc2C)c(OC)c1C (stereo not shown)	11.5%
CCOC(=O)c1cnc2ccccc2c1NCCc1ccc(OC)c(OC)c1	-72%
COc1ccc(C(=O)Nc2ccccc2NC(=O)c2ccco2)cc1OC	-9.39%
COc1ccc(CCNC(=O)CSc2nc3c(c(=O)n(C)c(=O)n3C)n2C(C)C)cc1OC	-14.5%
CCOCCCn1c(=NC(=O)c2cccs2)c(C#N)cc2c(=O)n3cccc(C)c3nc21	-53.9%
CCOC(=O)C1(CCOc2ccccc2)CCN(Cc2cccn2-c2ncccn2)CC1	-81.6%
O=S(=O)(c1cccc(Br)c1)N1CCN(c2ccnc3cc(Cl)ccc23)CC1	10.2%
CC(C)Oc1ccc(CNC(=O)C2CCN(C(=O)N3CCOc4ccccc43)CC2)cc1	6.25%
Br.CC1CC(C)CN(CC(=O)c2ccc(OC(F)F)cc2)C1 (stereo not shown)	-96.1%
O=C(O)C(=O)O.c1ccc(-c2ccccc2OCCCN2CCCCC2)cc1	-69.1%
COc1cc(C(CCN2CCN(c3ccccc3)CC2)c2c(OC)cc(OC)c3c(C)cc(=O)oc23)cc(OC)c1OC (stereo not shown)	9.23%
COc1ccccc1C(=O)Nc1ccccc1N1CCN(C(=O)c2ccc(Cl)cc2)CC1	-85.2%
COc1ccc(N2CCC(CNS(=O)(=O)c3cccc(C(F)(F)F)c3)C2)cc1 (stereo not shown)	4.38%
C[n+]1c2n(c3ccccc31)N=C(c1ccc(-c3ccccc3)cc1)CS2.[Br-]	-39%
CC(=O)Nc1ccc(CNc2ncnc3ccc(-c4c(C)noc4C)cc23)cc1	11.5%
OCCC1CN(Cc2cccn2-c2ncccn2)CCN1Cc1ccccc1 (stereo not shown)	-33.4%
CCOC(=O)CC1C(=O)NCCN1S(=O)(=O)c1ccc(Br)cc1 (stereo not shown)	6.26%
CS(=O)(=O)N1N=C(c2ccco2)CC1c1ccccc1Cl (stereo not shown)	9.15%

Structure (SMILES)	hERG current change (%, negative = inhibition) at 1uM
Cc1cccc(C)c1NC(=O)CSc1nc2[nH]c(=O)cc(O)c2s1	4.15%
c1ccc(N2CCN(c3nc(-c4ccccn4)nc4ccccc34)CC2)cc1	-26.9%
O=C(/C=C/c1ccc(F)cc1)NCCCN1CCN(CCCNC(=O)/C=C/c2ccc(F)cc2)CC1	-72.5%
O=C(NCCCCc1ccccc1)C12CN(Cc3ccccc3)CC1C(c1cccc([N+](=O)[O-])c1)=NO2 (stereo not shown)	10.9%
CSc1nc(NCC(C)C)c2c3c(sc2n1)CN(C)CC3	-9.92%
Cc1ccc(CN2CCN(Cc3c(C)nn(C(C)C)c3C)CC2CCO)o1 (stereo not shown)	10.6%
CCNC(=O)c1cc2c(=O)n3cccc(C)c3nc2n(Cc2ccc(C)cc2)c1=N	-97.1%
Cc1ccc2c(CN3CCCCC3)cc(=O)oc2c1	6.38%
CCOC(=O)N1CCN(S(=O)(=O)c2ccc(C(=O)Nc3nnc(C)o3)cc2)CC1	7.3%
CN(CC1CCN(CCc2cccc(C(F)(F)F)c2)CC1)C(=O)c1ccc(F)cc1F	-35.9%
COc1cc(CCC(=O)OCC(=O)Nc2ccc(C)cc2Cl)cc(OC)c1OC	15.1%
CNCc1cc2ccc(C)cc2[nH]c1=O	-6.99%
CCOC(=O)n1c(=O)n(Cc2ccccc2Cl)c2ccccc21	10.3%
Cc1ccc(-c2nc3cccnc3o2)cc1NC(=O)COc1ccc(C(C)(C)C)cc1	7.31%
O=C1C2CCCN2C(=O)N1CCCCN1CCN(c2ccccc2)CC1 (stereo not shown)	1.66%
S=C(NCc1ccncc1)Nc1ccccc1	7.34%
COC(=O)C1CCN(C(=O)/C=C/c2ccccc2)CC1	11.1%
Cc1cc(C)nc(NC(=S)Nc2cccc(F)c2)c1	6.3%
CCN(CC)S(=O)(=O)c1ccc(C)c(NC(=O)CNCCN(C(C)C)C(C)C)c1.O=C(O)C(=O)O	-66.5%
